# Compound activity deposited in PubChem by several laboratories.
# A selection: hits, their analogues and other compounds. The true share with any hit is near 1.4%.
# MCL1 BIM primary = MCL1-BIM-BH3 interaction inhibition (human); Q07820; 320,000 compounds, 0.68% hits; AID 2057; inhibition, % at 10.9 µM; GST-MCL1 / FITC-Bim-BH3 fluorescence polarization;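 active = inhibition above the mean inhibition of all tested compounds plus 3 SD, set per campaign, cut at about 40% in these data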;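 also: 0% = DMSO wells and 100% = unlabeled Bim-BH3 peptide control; higher means more loss of mP so more displacement of Bim peptide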
# Target sequence (Q07820 whole entry, looked up): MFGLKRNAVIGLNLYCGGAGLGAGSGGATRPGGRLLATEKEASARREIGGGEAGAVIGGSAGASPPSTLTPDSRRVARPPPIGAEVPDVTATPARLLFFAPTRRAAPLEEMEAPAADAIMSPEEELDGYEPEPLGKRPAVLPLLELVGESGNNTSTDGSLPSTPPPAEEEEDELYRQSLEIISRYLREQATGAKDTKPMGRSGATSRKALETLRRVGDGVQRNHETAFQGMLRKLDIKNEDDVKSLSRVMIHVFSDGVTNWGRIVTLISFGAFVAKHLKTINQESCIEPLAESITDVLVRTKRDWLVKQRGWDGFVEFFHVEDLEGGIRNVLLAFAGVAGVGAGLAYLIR
# GLD-1 RNA inh = GLD-1-TGE RNA interaction inhibition (C. elegans); Q17339; purified GLD-1 + fluorescein TGE RNA, fluorescence polarization; inhibition, % at 5.96 µM; 320,000 compounds, 0.44% hits; AID 2280;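 active = percent inhibition above a per-plate cutoff, the plate mean of test compounds plus 3 SD, cut at about 30% in these data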;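 also: 0% = DMSO wells with GLD-1 and probe and 100% = wells lacking GLD-1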
# MEX-5 binding = C. elegans MEX-5 TCR-2 RNA binding activity. MEX-5/FITC-TCR2 RNA binding, fluorescence polarization; active compounds read low. AID 1832. 300,000 compounds, 0.38% hits. Q9XUB2. activity score (negative = inhibition of binding), % at 10 µM;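 active = inhibition past about -25% in most replicates, and total fluorescence under double the plate's negative control median, limit read from the data; inconclusive = replicates evenly split on the limit, or fluorescence at least double controls; inactive = too little inhibition in most replicates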;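 also: 0% = DMSO and -100% = 5 µM competing unlabeled TCR2 RNA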
# Bcl-xL primary = blocks human Bcl-xL binding to Bim BH3 peptide; Q07817; GST-Bcl-xL / FITC-Bim BH3 peptide fluorescence polarization; inhibition, % at 10.9 µM; 320,000 compounds, 0.7% hits;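 active = inhibition above the mean of all tested compounds plus 3 SD, cutoff set per campaign, cut at about 30% in these data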;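 also: 0% = DMSO wells and 100% = unlabeled Bim-BH3 peptide competitor; inhibitors lower millipolarization by displacing the labeled peptide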
# Target sequence (Q07817 whole entry, looked up): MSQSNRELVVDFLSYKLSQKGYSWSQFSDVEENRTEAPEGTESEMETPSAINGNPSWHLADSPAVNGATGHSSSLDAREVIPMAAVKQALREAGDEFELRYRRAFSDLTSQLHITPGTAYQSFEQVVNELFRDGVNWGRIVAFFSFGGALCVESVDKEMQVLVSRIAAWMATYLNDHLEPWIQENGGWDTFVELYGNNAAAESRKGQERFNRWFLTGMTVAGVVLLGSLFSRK
# E coli Lon inh = inhibits E. coli Lon protease. inhibition, % at 7.94 µM. P0A9M0. 360,000 compounds, 0.42% hits. purified E. coli Lon protease, fluorescence polarization. AID 602123; in the data active = inhibition above about 13%, passing the limit was not always enough;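 also: 0% = enzyme with probe and DMSO and 100% = no enzyme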
# BCLXL inh confirm = Bcl-xL (human) inhibition, MCL1 counter-screen confirmation; shares compounds with MCL1 BIM primary; GST-Bcl-xL / FITC-Bim BH3 peptide FP binding; inhibition, % at 10.9 µM; 1,700 compounds, 54% hits;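 active = inhibition above a cutoff equal to the mean inhibition of all tested compounds plus 3 SD, cut at about 30% in these data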;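 also: 0% = DMSO wells and 100% = unlabeled Bim BH3 control peptide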
# MCL1 inh confirm = confirmation of human MCL1 and BIM-BH3 interaction inhibitors; shares compounds with MCL1 BIM primary; GST-MCL1 / FITC-Bim-BH3 fluorescence polarization; inhibition, % at 10.9 µM; 1,700 compounds, 61% hits; AID 2168;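 active = inhibition above the average of all tested compounds plus 3 SD, cut at about 40% in these data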;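 also: 0% = DMSO wells and 100% = unlabeled Bim-BH3 control peptide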
# * hit, by the source's call; ? = inconclusive; . = no result given; + = active, no number.
SMILES,MCL1 BIM primary,GLD-1 RNA inh,MEX-5 binding,Bcl-xL primary,E coli Lon inh,BCLXL inh confirm,MCL1 inh confirm
O=C(N/N=C/c1cc(Cl)cc(Cl)c1O)c1ccncc1,55.9*,67.5*,-0.5,71.7*,-70.1,67.1*,66.6*
CCOC(=O)N1CCN(C(=O)C[C@@H]2C[C@@]3(C(=O)OCC)CCC=C3N(Cc3ccc(Cl)cc3Cl)C2=O)CC1,.,.,.,.,-4.5,.,.
O=c1c2ccccc2nc2n1CCc1ccc(Br)cc1-2,.,.,.,.,-4.9,.,.
CC(C)C[C@H]1CN(CCCC[C@H]2CNC(=O)C(=O)N2CCc2ccc(O)cc2)C(=O)C(=O)N1CCc1ccccc1,.,.,.,.,3.8,.,.
O=C(N/N=C/c1ccc(OCC(=O)N2CCOCC2)cc1)c1ccccc1Cl,11.0,-6.2,2.5,4.0,-6.3,.,.
Nc1nn(S(=O)(=O)c2ccccc2)cc1-c1ccc([N+](=O)[O-])cc1,6.9,1.4,1.3,6.1,-2.4,.,.
COc1ccc(-c2cc(C(F)(F)F)c3c(N)c(C(=O)NCCSC)sc3n2)cc1,78.5*,58.0*,?,79.8*,-11.6,80.6*,85.0*
COc1cc(/C=C2\SC(=S)N(c3cccnc3)C2=O)ccc1O,59.8*,-16.0,-0.1,12.1,-18.9,21.4,44.3*
O=[N+]([O-])c1ccc2[nH]c(O)c(N=NC(=S)Nc3cccnc3)c2c1,42.1*,-1.9,2.6,18.3,-7.1,32.4*,33.4
N#CC1(C#N)C(c2ccccc2)OC23CCCCCC2C1(C#N)C(=N)O3 (stereo unspecified),48.4*,21.0,-9.1,36.3*,9.3,77.6*,101.4*
Cc1cc(Br)cn2c(Cc3ccsc3)c(-c3cccc(Cl)c3)nc12,.,.,.,.,-4.8,.,.
CCN(C(=O)c1c([N+](=O)[O-])cnn1C)c1ccccc1,.,.,.,.,-5.5,.,.
Cc1ccccc1C1C(C#N)=C2N=C(N)c3c(sc4c3CCCCC4)N2C2=C1C(=O)CCC2 (stereo unspecified),66.9*,48.7*,-3.3,61.4*,-16.8,53.5*,68.1*
CCC1C2CN(C(C)=O)CC=C2C(C#N)=C(N)C1(C#N)C#N (stereo unspecified),21.8,13.4,-3.7,18.8,0.6,.,.
O=C(Nc1cccc2cccnc12)c1csc(COCCO)n1,.,.,.,.,11.6,.,.
Cc1nn(-c2ccccc2)c(N2CCCC2)c1/C=N/O,4.5,0.3,0.7,3.6,2.3,.,.
O=C(COC(=O)/C=C/c1ccccc1)NCc1ccco1,.,.,.,.,-3.2,.,.
O=C(Cn1ccc(=O)[nH]c1=O)Nc1nccs1,.,.,.,.,-11.7,.,.
CC(=O)Nc1ccc(NC(=O)C(C)OC(=O)/C(C#N)=C/c2ccc(N(C)C)cc2)cc1 (stereo unspecified),+,135.8*,-25.8*,+,-112.2,165.2*,191.0*
c1ccc2sc(NCC3CCCO3)nc2c1 (stereo unspecified),4.3,-5.1,0.0,1.0,3.1,.,.
CC(=O)N1N=C(c2ccc(C)cc2)CC1c1ccco1 (stereo unspecified),-9.1,-0.5,2.8,-2.0,4.9,.,.
Cc1ccc(NC(=O)c2cc(C)nn2-c2ccccc2)cc1,+,160.8*,0.0,+,-2.5,12.5,-0.7
COc1ccccc1C(C)NC(=O)CCC(=O)N1CCN(S(=O)(=O)c2ccc(Cl)cc2)CC1 (stereo unspecified),.,.,.,.,-3.0,.,.
CC(C)C(N)c1csc(Nc2ccc(C(=O)NCCCO)cn2)n1 (stereo unspecified),.,.,.,.,-1.9,.,.
OCc1cccc(-c2csc(C(O)(c3ccccc3)C(F)(F)F)n2)c1 (stereo unspecified),.,.,.,.,-3.9,.,.
SMILES,MCL1 BIM primary,GLD-1 RNA inh,MEX-5 binding,Bcl-xL primary,E coli Lon inh,BCLXL inh confirm,MCL1 inh confirm
O=C1NC[C@H](CC2CCCCC2)N(CCc2cc(C(F)(F)F)cc(C(F)(F)F)c2)C1=O,.,.,.,.,-0.5,.,.
CCN(CC)CCC(O)(c1ccc2c(c1)OCO2)c1cc(OC)c(OC)c(OC)c1 (stereo unspecified),.,.,.,.,0.3,.,.
COc1ccc(Br)cc1C(=O)Nc1ccc(N2CCCC2)cc1,45.9*,9.8,3.4,9.1,0.1,19.8,18.4
Cc1ccc[n+](CC(=O)c2ccc(Br)cc2)c1,.,.,-1.1,.,-8.1,.,.
Cc1c(Br)c(=O)oc2c(Br)c(O)c(O)cc12,68.0*,6.1,-10.8,24.5,-8.8,35.7*,83.9*
N#Cc1ccccc1S(=O)(=O)NC(=O)[C@H]1O[C@@H](n2cnc3c(N)ncnc32)[C@H](O)[C@@H]1O,.,.,.,.,-7.6,.,.
CCOC(=O)[C@]12CCC=C1N(Cc1cccc3ccccc13)C(=O)[C@H](CC(=O)NCCC(C)C)C2,.,.,.,.,-0.8,.,.
CN(C(=S)NC(=O)C12CC3CC(CC(C3)C1)C2)c1ccc(O)cc1,.,2.9,.,.,-1.4,.,.
COc1ccc2[nH]c3c(c2c1)CCNC3c1ccc([N+](=O)[O-])o1 (stereo unspecified),96.1*,37.2*,-50.3*,87.2*,11.3,79.4*,101.3*
CCN1CCc2c(sc(N)c2C#N)C1,59.0*,-52.1,-7.7,58.0*,-29.6,47.0*,40.5*
CC(Cc1ccccc1)N1C(=O)c2cccc([N+](=O)[O-])c2C1=O (stereo unspecified),169.3*,179.6*,-2.5,145.5*,5.3,6.8,-1.6
O=C(NCc1cc(C(F)(F)F)ccc1Cl)c1cccc2c1C(=O)c1ccc(N3CCOCC3)cc1S2(=O)=O,.,-17.4,.,.,-15.3,.,.
Cc1ccc(Cc2c(-c3ccc(F)cc3)nc3c(Cl)cc(C(F)(F)F)cn23)cc1,.,.,.,.,-0.7,.,.
CCCN1CCC2(CC1)C(C#N)=C(N)Oc1c2sc2nc(C)cc(C)c12,69.9*,29.7,-1.5,69.2*,-37.2,45.4*,45.6*
Nc1c(C(=O)NC2CC2)sc2nc3c(c(-c4ccco4)c12)CC/C3=C/c1ccco1,115.0*,84.8*,.,72.9*,24.7,64.0*,95.6*
COc1ccc(OC(=O)N(C)C[C@@H]2OCc3cn(nn3)CCCC(=O)N([C@@H](C)CO)C[C@H]2C)cc1,.,.,.,.,-0.8,.,.
CCc1cc(=O)oc2cc(C)c(CN3CCCC3)c(O)c12,72.1*,14.3,-1.1,33.2*,-1.1,52.0*,88.0*
COc1ccccc1N1CCN(c2ccc3c(c2)S(=O)(=O)c2cccc(C(=O)NCc4ccc(F)cc4)c2C3=O)CC1,.,.,.,.,-1.3,.,.
CCc1cc[n+](-c2nc3ccccc3nc2[N-]S(=O)(=O)c2ccc(Br)s2)cc1,93.8*,24.6,?,82.7*,12.3,70.5*,87.5*
COc1ccc(CCNc2c(N)n(Cc3ccccc3)c(=O)[nH]c2=O)cc1OC,96.1*,78.6*,-19.2,70.9*,-0.5,74.3*,84.7*
CCOC(=O)C1(Cc2cccc(Cl)c2)CCCN(C(=O)c2c(CC)noc2C)C1 (stereo unspecified),42.1*,4.2,0.6,6.3,0.0,4.1,1.3
CCSc1nnc(N2C(=O)C(O)=C(C(=O)c3ccco3)C2c2cccc(OC)c2)s1 (stereo unspecified),59.6*,79.0*,-1.5,59.9*,19.3,65.1*,75.8*
